# NPSR antag – qHTS Assay for Antagonists of the Neuropeptide S Receptor: cAMP Signal Transduction; Q6W5P4; CHO-NPSR cells, cAMP TR-FRET, antagonist mode; Potency, µM (titrated, usually from 38.3 µM), for the others: at the top dose activity change, negative = inhibition, actives largely listed as inhibitors; actives 1% (n = 220,000); AID 1461, 2008; note: nearly all actives have a fitted effect of over 50% in size
# Tau fluor counter – Counterscreen qHTS for Inhibitors of Tau Fibril Formation, Fluorescence Polarization. tau K18 P301L Alexa594 fluorescence, heparin fibrillization. Potency, µM (titrated, usually from 57.7 µM), without a hit: top-dose activity change, negative = decrease. actives 0.93% (n = 280,000). AID 1463, 2008; note: nearly all actives have a fitted effect of over 55% in size
#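 Human tau K18 P301L (15 uM unlabeled, 0.24 uM Alexa 594-labeled) in 100 mM sodium acetate pH 7 with 20 uM heparin, 6 hr at 37 C. ThT 30 uM added, 1 hr ambient; Alexa 594 FP and total fluorescence read at 555/632 nm.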
# Tau FP inhib – qHTS for Inhibitors of Tau Fibril Formation, Fluorescence Polarization; K18 P301L tau heparin fibrillization, Alexa594 FP, 6 h; Microtubule-associated protein tau (Homo sapiens), P10636; AID 1468, 2008; actives 0.39% (n = 280,000); Potency, µM (titrated, usually from 57.7 µM), inactives show top-dose activity, negative = inhibition, usual class: inhibitors; note: nearly all actives have a fitted effect of over 55% in size
# Target sequence (P10636 561-689 P618L limits assumed): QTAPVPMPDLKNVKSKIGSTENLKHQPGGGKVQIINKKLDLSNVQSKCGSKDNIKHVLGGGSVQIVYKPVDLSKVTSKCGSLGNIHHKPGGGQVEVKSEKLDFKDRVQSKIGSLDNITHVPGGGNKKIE
#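 Steps: dispense K18 P301L tau (15 uM plus 0.24 uM Alexa 594 tracer, final) in pH 7 sodium acetate; add compound; add heparin (20 uM final); incubate 6 hr, 37 C; add ThT (30 uM final); after 1 hr ambient, read FP.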
# ALDH1A1 inh – qHTS Assay for Inhibitors of Aldehyde Dehydrogenase 1 (ALDH1A1); Aldehyde dehydrogenase 1A1 (Homo sapiens), P00352; Purified ALDH1A1, NADH fluorescence, propionaldehyde substrate; Potency, µM (titrated, usually from 75.3 µM), inactives show top-dose activity, negative = inhibition, most hits filed as inhibitors; actives 7.3% (n = 220,000); AID 1030, 2008; active = well fitted inhibition curve with a large enough effect, not every such curve was filed as active; inconclusive = small, poorly fitted or top-dose-only effect, or another doubt; inactive = no such curve, though single readings can be large or run the other way;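 note: plate controls were no enzyme wells and a reference inhibitor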
# Target sequence (P00352 whole entry, looked up): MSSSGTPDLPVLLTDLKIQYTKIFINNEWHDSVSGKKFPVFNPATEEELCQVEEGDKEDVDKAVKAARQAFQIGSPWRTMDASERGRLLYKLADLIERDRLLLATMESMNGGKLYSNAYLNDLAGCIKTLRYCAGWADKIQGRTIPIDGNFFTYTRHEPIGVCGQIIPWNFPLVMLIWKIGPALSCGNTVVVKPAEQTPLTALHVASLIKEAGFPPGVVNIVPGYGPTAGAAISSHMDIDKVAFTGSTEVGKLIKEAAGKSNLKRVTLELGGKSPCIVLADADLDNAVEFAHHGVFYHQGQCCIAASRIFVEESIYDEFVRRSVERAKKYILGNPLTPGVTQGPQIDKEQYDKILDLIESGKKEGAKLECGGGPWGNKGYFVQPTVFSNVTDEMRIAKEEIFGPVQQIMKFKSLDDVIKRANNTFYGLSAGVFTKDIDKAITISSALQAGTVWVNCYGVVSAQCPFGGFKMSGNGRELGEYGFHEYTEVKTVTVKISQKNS
# Tau ThT inhib – qHTS for Inhibitors of Tau Fibril Formation, Thioflavin T Binding | AID 1460, 2008 | Potency, µM (titrated, usually from 57.4 µM), for inactives: at the top dose activity, negative = inhibition, actives largely listed as inhibitors | recombinant tau K18 P301L (four-repeat tau fragment), heparin-induced fibrillization, ThT fluorescence | actives 2.1% (n = 270,000); note: nearly all actives have a fitted effect of over 55% in size
#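 Tau K18 P301L fragment (15 uM unlabeled plus 0.24 uM Alexa 594-labeled) in 100 mM sodium acetate pH 7 with compound, fibrillization induced by 20 uM heparin for 6 hr at 37 C. Thioflavin T (30 uM) added, fluorescence read after 1 hr (ex 450, em 510 nm).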
# HPGD inh – qHTS Assay for Inhibitors of HPGD (15-Hydroxyprostaglandin Dehydrogenase); 15-hydroxyprostaglandin dehydrogenase [NAD(+)] (Homo sapiens), P15428; purified HPGD, NADH fluorescence kinetic, PGE2 substrate; Potency, µM, inactives show at the top dose activity change, negative = inhibition, actives largely listed as inhibitors; actives 4.3% (n = 150,000); AID 894, 2007; active = well fitted inhibition curve with a large enough effect, not every such curve was filed as active; inconclusive = small, poorly fitted or top-dose-only effect, or another doubt; inactive = no such curve, though single readings can be large or run the other way
#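 NADH formation kinetics: reaction with 30 uM PGE2 and 1 mM NAD+ (final), 20 nM enzyme, Tris-HCl pH 8 with Tween 20, after 15 min compound preincubation at room temperature. Fluorescence change, last versus first of five reads.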
# An asterisk follows results filed as active; ? = inconclusive; nt = no result given; [ ] = remark or other dose. Rows were chosen to be rich in hits. Some 9.5% of all compounds tested hit in one or more screens of this group. Unless noted, calls come from the whole dose curve; as a rule, active = well fitted curve in the direction sought with a large enough effect; inconclusive = small, poorly fitted or top-dose-only effect, or another doubt; inactive = no such curve, though single readings can be large; an effect the other way counts as inactive or inconclusive. Unless noted, % is set by controls: 0 for no effect and ±100 for the full control effect; potency is the fitted concentration of half-maximal effect.
SMILES,NPSR antag,Tau fluor counter,Tau FP inhib,ALDH1A1 inh,Tau ThT inhib,HPGD inh
COc1ccc(-c2nc3c(c4c2C[C@H](c2ccccc2)OC4)CN(S(=O)(=O)c2ccc(Cl)c4nonc24)CC3)c(C)c1,nt,-7%[11.6 µM],2%[11.6 µM],?,-13%[11.5 µM],-3%
CCCCC/C=C\C/C=C\C/C=C\CCCCC(=O)NC(C)C(=O)O (stereo not given),nt,-6%,-1%,-2%,-6%,-1%
COC(=O)CSc1ccccc1C(=O)OC,-5%[46.1 µM],2%,0%,-1%,-1%,-30%
CC(=O)Nc1ccc2nc3c(=O)n(C)c(=O)n(C)c3nc2c1,30%,-27%,?,?,18µM*,nt
O=C(CCSCCC(=O)Nc1c(F)c(F)c(F)c(F)c1F)Nc1c(F)c(F)c(F)c(F)c1F,0%,4%,1%,1%,12%,nt
CC1=CC(C)(C)N(C(=O)CCl)c2ccccc21,-7%,3%,-6%[2.34 µM],?,9%,nt
COC(=O)NC(/C(C(=O)OC)=C(\C)NCc1ccccc1)c1cccc(F)c1 (stereo not given),nt,-12%[11.6 µM],3%[11.6 µM],-21%[13.5 µM],-4%[11.5 µM],nt
O=c1cc(N2CCN(Cc3ccccc3)CC2)[nH]c(=O)n1-c1ccc(Br)cc1,-23%[46.1 µM],6%,6%,?,?,-14%
CNc1nc(N/N=C/c2cc3c(cc2[N+](=O)[O-])OCO3)nc(Nc2ccccc2)n1,-15%,-30%,7%,3%,7.1µM*,nt
CC/C(C)=N\Nc1nc(-c2cc3cc(OC)ccc3oc2=O)cs1,-36%,18µM*[quencher],?,nt,22µM*,nt
CN(C)/C=C1\C(=O)Nc2ccccc21,-18%[46.1 µM],-5%,-4%,-5%,-8%,-13%
Cc1c(Cl)cccc1Nc1nn2c(=O)c3ccc(C(=O)NCCC4=CCCCC4)cc3nc2s1,nt,-30%,-1%,nt,?,nt
O=C(CN1CCN(c2ccc(F)cc2)CC1)c1ccc2c(c1)OCO2,-16%[46.1 µM],-17%,0%,8.9µM*,?,-2%
CC(=O)C1=C(O)C(=O)N(CCCN2CCOCC2)C1c1ccccc1[N+](=O)[O-] (stereo not given),2%,?,?,nt,25µM*,nt
CC1=CC(C)(C)N2C(=O)C(=O)c3cc(OC(=O)c4ccco4)cc1c32,-8%,-28%,1%,0.63µM*,13µM*,nt
CN(C(=S)Nc1ccc(Oc2ccccc2)cc1)c1ccc(O)cc1,-13%,-4%,0%,2.2µM*,-2%,?
COc1ccc(CN(CCC#N)C(=S)NC(=O)c2ccccc2)cc1,-9%[46.1 µM],-14%,-2%,25µM*,-5%,-13%
CCCCCCCCCCCCCCCCCC(=O)NCC(COP(=O)([O-])OCC[N+](C)(C)C)OCC (stereo not given),?,-6%,13%,-6%,?,-14%
COc1cccc(C(=O)Nc2cccc(C(=O)NC3=NN(c4c(Cl)cc(Cl)cc4Cl)C(=O)C3)c2)c1,-14%[46.1 µM],-21%,3%,-1%,?,-25%
CC1(C)CC(=O)C(C(C2=C(O)CC(C)(C)CC2=O)c2cccc(O)c2)C(=O)C1 (stereo not given),5%[46.1 µM],?,?,14µM*,?,-9%
Cc1cccc(-n2ncc3c(Nc4ccc(C)c(Cl)c4)ncnc32)c1,nt,?,8.9µM*,nt,11%,nt
COc1ccc(OC)c(C2C(C#N)=C(N)Oc3cc(C)[nH]c(=O)c32)c1 (stereo not given),-2%[46.1 µM],4%,1%,-1%,1%,-13%
O=S(=O)(c1ccccc1)c1nc(-c2ccco2)oc1N1CCCCCC1,-19%[46.1 µM],-14%,-3%,0.2µM*,-11%,?
Cc1ccc(NC(=S)NCCc2c[nH]c3ccccc23)cc1,-15%[46.1 µM],?,?,-5%,?,1%
O=C1N(Cc2cccnc2)C[C@@H]2C[C@@H](c3cccc(OC4CCCC4)c3)N3CCC[C@@]123,4%,12%,4%,-13%,-4%,nt
SMILES,NPSR antag,Tau fluor counter,Tau FP inhib,ALDH1A1 inh,Tau ThT inhib,HPGD inh
CCN1C(=O)CS/C1=N\S(=O)(=O)c1ccc(Cl)cc1,2%,-6%,-2%,5%,-3%,nt
CC(C)c1ccc(NS(=O)(=O)c2ccc3[nH]cc(C(=O)NCC4CCCO4)c(=O)c3c2)cc1 (stereo not given),nt,?,16µM*,nt,-8%,nt
O=[N+]([O-])c1ccccc1CNc1ccc(F)c(Cl)c1,-3%,?,4%,?,-5%,-5%
O=C(/C(Br)=C/Nc1cc(Cl)ccc1Cl)C(F)(F)F,5%,-3%,-14%,16µM*,?,?
COc1ccc(/C=C2\N=C(c3c(-c4ccccc4)noc3C)OC2=O)cc1OC,-4%[46.1 µM],3%,-4%,7%,-9%,0%
Cc1ccc(OCC(=O)N/N=C\c2ccc(-c3cccc(C(=O)O)c3)o2)c(C)c1,-24%,-23%,5%,?,7.9µM*,?
N#Cc1c(NC(=S)NC(=O)c2ccccc2)sc2c1CCC2,10%,-17%,-2%,14µM*,?,-25%
CC(=O)/C(CN1CCCCC1)=N\O,-4%[46.1 µM],8%,10%,3.5µM*,1%,-7%
O=C(CCCCCn1c(=O)[nH]c2ccccc2c1=O)NCc1cccc(Cl)c1,nt,-11%,-6%,nt,11%,nt
COc1cc(/C=C(\C#N)C(=O)NCCc2ccccc2)cc(OC)c1O,-21%,-29%,2%,-2%,?,nt
CCOC(=O)c1[nH]c2ccc(OC)cc2c1NC(=S)N1CCN(c2ccccc2)CC1,-4%,-2%,0%,25µM*,2%,-18%
CC(C)(C)c1ccc(CN2C(=O)CSC2=O)cc1,-15%,-14%,-1%,-3%,-11%,nt
Cc1ccc2c(c1)N(C(=O)N1CCC(C(=O)NCCc3ccc(Cl)cc3)CC1)CC(C)O2 (stereo not given),nt,7.9µM*[quencher],7%,nt,-4%,nt
CCN1C(=O)N/C(=C/c2ccc(C)o2)C1=O,-23%,-16%,?,15µM*,?,-23%
Cc1ccc(CN2c3ccccc3-c3nc(SCC(=O)Nc4c(C)cc(C)cc4C)ncc3S2(=O)=O)cc1,nt,-21%,?,nt,-4%,nt
COc1ccc(NC2=CC(=O)CC(c3ccccc3)C2)c(OC)c1 (stereo not given),2%[46.1 µM],-13%,-3%,10%,-11%,-3%
Cc1noc(C)c1COc1ccc(C(=O)OCc2nnc(-c3ccc(Cl)cc3)o2)cc1,-26%[46.1 µM],-20%,5%,19%,?,nt
CCn1c(C)nc2cc(C(=O)NNC(=S)NC(=O)c3ccccc3)ccc21,-8%,0%,-1%,25µM*,?,nt
Cc1sc2nc(SCC(=O)N3CCCC3)[nH]c(=O)c2c1C,-26%[46.1 µM],10%,0%,?,3%,18µM*
N#CC1=C(N)Oc2c(ccc3cccnc23)C1c1ccccc1 (stereo not given),15%,-20%,-2%,nt,-15%,nt

# Assay outcomes deposited in PubChem BioAssay by National Center for Advancing Translational Sciences (NCATS).
